Compound activity deposited in PubChem BioAssay by National Center for Advancing Translational Sciences (NCATS).
KB-V1 MDR tox: KB-V1 MDR subline cytotoxicity; KB-V1 MDR cells viability, CellTiter-Glo, 72 h; Potency, µM (doses to about 46.1 µM), hits mostly cytotoxic; 3.4% of 400,000 active; also: nearly all actives have a fitted effect of over 60% in size
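KB-V1 cells (P-gp-expressing MDR subline of KB-3-1) in phenol-red-free DMEM with 10% FBS were exposed to library compounds over a concentration series for 72 h at 37 degrees C. Viability read by CellTiter-Glo luminescence; concentration-effect curves fitted after normalization.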
KB-3-1 cytotox: KB-3-1 parental cell cytotoxicity | KB-3-1 viability, CellTiter-Glo ATP luminescence, 72 h | Potency, µM (top dose mostly 46.1 µM), most hits filed as cytotoxic | 1.4% of 400,000 active | AID 1347075; also: nearly all actives have a fitted effect of over 60% in size
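Multi-concentration cytotoxicity screen in KB-3-1 cells grown in DMEM lacking phenol red with 10% FBS. After 72 h at 37 °C with compound, ATP-dependent luminescence was recorded.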
ATXN2 expr inh: reduces ATXN2 reporter expression in HEK-293 cells; 0.72% of 360,000 active; AID 1745845; Potency, µM (doses to about 57 µM), hits mostly inhibitors; HEK-293 ATXN2-luciferase reporter, luminescence, 24 h; also: nearly all actives have a fitted effect of over 55% in size
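qHTS (up to 57 uM final) was run with 24 h compound exposure of reporter cells at 37 °C. Each well was multiplexed: SteadyGlo luminescence measured ATXN2-luciferase expression after a fluorogenic Gly-Phe-AFC viability readout (25 uM final).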
ATXN viability: cell viability loss in ATXN counter-screen; 0.49% of 400,000 active; S2 cells (HEK-293 line with an ATXN2-luciferase reporter) viability, CellTiter-Fluor protease fluorescence, 24 h; Potency, µM (series often up to 56.7 µM), most hits filed as cytotoxic; AID 651635; also: nearly all actives have a fitted effect of over 40% in size
HT1080 IDH1KD tx: toxicity to HT-1080 IDH1 knockdown cells (counter line); AID 686971; Potency, µM (series often up to 46.1 µM), most hits filed as cytotoxic; 2% of 360,000 active; HT-1080 IDH1 knockdown viability, ATP luminescence, 48 h
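Viability of IDH1-knockdown HT-1080 fibrosarcoma cells was assessed by CellTiter-Glo after 48 h at 37 °C with titrated compound; concentration-effect curves were classified by fit quality and response size.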
HT1080NT lethal: kills 2HG-producing HT-1080-NT fibrosarcoma cells; HT-1080-NT fibrosarcoma viability, CellTiter-Glo ATP luminescence, 48 h; Potency, µM (doses to about 46.1 µM), usual class: cytotoxic; 1.6% of 360,000 active; AID 686970;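 also: NT is the 2HG producing partner of a matched IDH1 knockdown line; nearly all actives have a fitted effect of over 55% in size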
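Compounds were tested in concentration-response format on HT-1080-NT cells for 48 hours at 37 degrees C. Cell viability came from CellTiter-Glo luminescence; curves were classified by r2, response magnitude and activity.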
A number is an active result; 0 = inactive; ? = inconclusive; - = no result shown; ! = repeats disagree; [ ] = another dose, or the depositor's remark. This is a sample that favours compounds with a hit; in the whole collection about 6.2% have one here. Calls follow the shape of the dose curve; as a rule, active = well fitted curve in the direction sought with a large enough effect; inconclusive = small, poorly fitted or top-dose-only effect, or another doubt; inactive = no such curve, though single readings can be large; an effect the other way counts as inactive or inconclusive.

SMILES	KB-V1 MDR tox	KB-3-1 cytotox	ATXN2 expr inh	ATXN viability	HT1080 IDH1KD tx	HT1080NT lethal
CCc1cccc(C)c1NC(=O)CCS(=O)(=O)c1ccc2c(c1)oc(=O)n2C	0	0	0	0	-	-
Fc1ccc(-n2cc(-c3ccccc3)c3c(NN4CCOCC4)ncnc32)cc1	7.31µM	?	0	0	0	0
Cc1c(CCOC(=O)c2ccc(N3CCOCC3)c([N+](=O)[O-])c2)sc[n+]1CC#N	?	21µM	?	?	?	23µM
COc1cccc2nc(-c3cccs3)nc(NN3C(=O)C=C(C)C3=O)c12	-	-	6.1µM	-	-	-
CCCCCCC(=O)N1CCC(c2nc3c(nnn3Cc3ccccc3Cl)c(=O)[nH]2)CC1	0	0	0	0	11.2µM	12.6µM
CCn1c(CC(=O)Nc2cccc(Cl)c2Cl)nnc1SCCOc1ccc(OC)cc1	20.6µM	0	0	0	0	0
Cc1ccc(C(=O)Nc2cccc(-c3nc(CNC(=O)C4(C)CC4)c(C)o3)c2)s1	-	-	-	0	-	-
Cc1ccc(C(=O)NC2c3ccccc3-c3ccccc32)cc1	5.17µM	6.51µM	0	?	2.59µM	?
Cc1cccc(OCC(O)CNC(C)(C)C)c1C (stereo not given)	-	-	0	0	-	-
COc1cccc(-c2nc(NCCN3CCOCC3)c3ccccc3n2)c1O	?	0	-	-	0	?
C[C@]12CC[C@@H]3c4ccc(O)cc4CC[C@H]3[C@@H]1CC[C@@H]2OC(=O)CCC1CCCC1	0	0	0	0	0	0
Cc1c(CCCl)c(Cl)n2c(nc3ccccc32)c1C#N	1.6µM	2.1µM	?	?	2.3µM	2.6µM
COCCCn1c(=N)c(C(N)=S)cc2c(=O)n3cccc(C)c3nc21	0	0	0	?	0	0
CC(=O)NC(Cc1ccc(O)cc1)C(=O)NCC(N)C(=O)c1ccccc1 (stereo not given)	-	-	-	-	0	0
COc1cccc(CN2CCC3(CCC(CNC(=O)c4ccccc4)O3)CC2)c1 (stereo not given)	-	-	-	0	-	-
COc1ccc(N(C)S(=O)(=O)c2cccc3cccnc23)c(OC)c1	?	?	0	0	8.91µM	11.2µM
CCc1ccc(NC(=O)c2ccc(OC)c([N+](=O)[O-])c2)cc1	15µM	0	0	?	0	0
CCN1CCN(c2nnc(-n3cccc3C(=O)Nc3cccc(OC)c3)s2)CC1	0	0	-	-	-	-
CC1CCCCN1C(=O)c1cc(-c2ccc3c(c2)OCO3)on1 (stereo not given)	0	0	0	0	0	0
Cc1ccc(SCCC(=O)Nc2ccccc2Br)cc1	0	0	-	0	0	0
CCOc1ccc(NC(=O)CN(c2ccc([N+](=O)[O-])cc2)S(=O)(=O)c2ccccc2)cc1	7.3µM	0	0	0	8.2µM	?
CCOc1cc(NS(=O)(=O)c2ccccc2)c(OCC)cc1NC(=O)c1ccco1	15µM	0	0	0	0	0
O=C(c1ccc(S(=O)(=O)c2ccccc2Cl)c([N+](=O)[O-])c1)N1CCCCCC1	2.31µM	?	?	?	0	0
COc1ccc(NC(=O)CSC2=Nc3ccccc3C3=NC(CCC(=O)NCc4ccc(F)cc4)C(=O)N23)cc1Cl (stereo not given)	0	0	0	?	-	-
Cc1ccc(C)c(N2CCN(C(=O)c3ccc(CS(=O)(=O)c4ccccc4C)o3)CC2)c1	?	?	0	?	10µM	?
SMILES	KB-V1 MDR tox	KB-3-1 cytotox	ATXN2 expr inh	ATXN viability	HT1080 IDH1KD tx	HT1080NT lethal
C/C(=N\NC(N)=O)c1ccc(Cl)cc1	11.6µM	?	0	0	0	0
COc1ccc(-c2cc3nc(-c4ccccc4)cc(N4CCN(C(=O)c5ccccc5)CC4)n3n2)cc1	0	0	0	0	0	0
Cn1c(C(=O)N2CCCc3ccccc32)cc2sccc21	15µM	?	0	0	0	0
CC1CCCC(NC(=S)NC(=O)c2ccccc2Br)C1C (stereo not given)	16.4µM	25.9µM	0	0	0	0
Cc1ccccc1C(=O)Nc1ccc(C(=O)N2CCCC(O)c3cc(Cl)ccc32)c(C)c1 (stereo not given)	-	-	0	0	-	-
C[C@](Cc1c[nH]c2ccccc12)(NC(=O)OC1C2CC3CC(C2)CC1C3)C(=O)NC[C@H](NC(=O)CCC(=O)O)c1ccccc1 (stereo not given in full)	-	-	0	-	-	-
CCC1Sc2ccccc2N(CC(=O)NCc2ccccc2OC)C1=O (stereo not given)	21µM	0	0	0	0	0
CCC(C)(C)c1ccc(OCCCC[n+]2cccc(C)c2C)c(C(C)(C)CC)c1	0	?	-	-	21µM	15µM
O=C(Nc1ccccn1)c1sc2ccccc2c1Cl	0	0	-	-	-	-
O=C(CCC(=O)Nc1ccc(F)cc1)N/N=C/c1ccc(O)cc1O	0	0	0	0	0	0
Cc1ccccc1NS(=O)(=O)c1ccc(C(=O)NNC(=O)c2ccccc2O)cc1	0	?	?	?	?	0
CCN1CCN(Cc2c(O)ccc3c(=O)c(Oc4ccccc4Cl)c(C(F)(F)F)oc23)CC1	0	0	0	0	-	-
Cc1ccc(CN2CCOc3ccc(C(C)(O)COc4ccccc4)cc3C2)o1 (stereo not given)	-	-	-	0	-	-
CC(=NO)c1ccc2c(c1)Cc1cc([N+](=O)[O-])ccc1-2	7.3µM	15µM	0	0	0	0
Cc1ccc(C2=NC(C(F)(F)F)(C(F)(F)F)c3c(n(-c4ccc(F)cc4)c(=O)[nH]c3=O)N2)cc1	20.6µM	10.3µM	0	0	0	0
CN(C)c1ccc(/C=C2\C=Nc3ccccc32)cc1	0	0	-	-	-	-
CC(=Nc1ccccc1)C1=C(O)C(Cc2ccc(F)cc2)NC1=O (stereo not given)	?	1.84µM	-	?	2.59µM	2.59µM
CCn1c(SCC(=O)NC2CCCCC2)nc2c(c1=O)SC(C)C2 (stereo not given)	2.3µM	0	0	0	0	0
CCOC(=O)[C@]12CCCC=C1N(CCc1ccc(OC)c(OC)c1)C(=O)[C@H](CC(=O)NCCCCc1ccccc1)C2	21µM	?	-	-	?	?
CCc1ccc2[nH]c3nc(N/N=C/c4cccc(O)c4)nnc3c2c1	0	?	0	?	9.2µM	?
COc1ccc(-c2cnnc(N/N=C/c3ccc(O)c(OC)c3)n2)cc1	5.8µM	4.1µM	0	0	5.2µM	?
CC(NC(=O)CCl)c1ccc(Cl)c(Cl)c1 (stereo not given)	0	?	?	?	16µM	?
Cc1ccc(NC(=O)c2nc(S(=O)(=O)Cc3ccccc3F)ncc2Cl)cc1	?	0	-	-	-	-
CCCSc1nc(-c2ccccc2)[nH]c1S(=O)(=O)c1ccc(C)cc1	0	0	0	?	-	-
CCN(Cc1ccccc1)C(=O)c1ccc2c(=O)n3c(nc2c1)CCC3	10µM	0	0	0	0	0
SMILES	KB-V1 MDR tox	KB-3-1 cytotox	ATXN2 expr inh	ATXN viability	HT1080 IDH1KD tx	HT1080NT lethal
COc1cccc(CN2C(=O)NC(C)(C3CCN(Cc4cnn(C)c4C)CC3)C2=O)c1OC (stereo not given)	-	-	-	0	-	-
O=C(CCl)N1N=C(c2ccco2)CC1c1cccs1 (stereo not given)	23µM	?	?	-	23µM	?
S=c1[nH]cc(-c2ccccc2)n1-c1ccccc1Cl	13µM	0	0	0	0	0
COc1ccc(-c2cnc(C)o2)cc1S(=O)(=O)Nc1ccc(C)c(N(C)C)c1	0	0	0	0	-	-
O=c1oc2ccccc2c(O)c1Cc1cc(Cl)c2cccnc2c1O	?	16µM	?	0	0	0
CC(=O)c1ccc(NC(=O)c2ccc([N+](=O)[O-])o2)cc1	?	?	-	?	18µM	?
